These results are taken from the supplement of paper PMC11624193, “Coupling cellular drug-target engagement to downstream pharmacology with CeTEAM” (Nature Communications, 2024).

Structures are written as SMILES. Structures can show the parent of a compound that is named as a salt. Unmarked numbers belong to inactive results.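 Rule for the calls: active = log2 fold change beyond 2 SD from the library mean after excluding viability outliers; inactive = within 2 SD.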

Sequence of PARP1 L713F-nLuc biosensor (HCT116) (P09874 whole entry L713F, looked up): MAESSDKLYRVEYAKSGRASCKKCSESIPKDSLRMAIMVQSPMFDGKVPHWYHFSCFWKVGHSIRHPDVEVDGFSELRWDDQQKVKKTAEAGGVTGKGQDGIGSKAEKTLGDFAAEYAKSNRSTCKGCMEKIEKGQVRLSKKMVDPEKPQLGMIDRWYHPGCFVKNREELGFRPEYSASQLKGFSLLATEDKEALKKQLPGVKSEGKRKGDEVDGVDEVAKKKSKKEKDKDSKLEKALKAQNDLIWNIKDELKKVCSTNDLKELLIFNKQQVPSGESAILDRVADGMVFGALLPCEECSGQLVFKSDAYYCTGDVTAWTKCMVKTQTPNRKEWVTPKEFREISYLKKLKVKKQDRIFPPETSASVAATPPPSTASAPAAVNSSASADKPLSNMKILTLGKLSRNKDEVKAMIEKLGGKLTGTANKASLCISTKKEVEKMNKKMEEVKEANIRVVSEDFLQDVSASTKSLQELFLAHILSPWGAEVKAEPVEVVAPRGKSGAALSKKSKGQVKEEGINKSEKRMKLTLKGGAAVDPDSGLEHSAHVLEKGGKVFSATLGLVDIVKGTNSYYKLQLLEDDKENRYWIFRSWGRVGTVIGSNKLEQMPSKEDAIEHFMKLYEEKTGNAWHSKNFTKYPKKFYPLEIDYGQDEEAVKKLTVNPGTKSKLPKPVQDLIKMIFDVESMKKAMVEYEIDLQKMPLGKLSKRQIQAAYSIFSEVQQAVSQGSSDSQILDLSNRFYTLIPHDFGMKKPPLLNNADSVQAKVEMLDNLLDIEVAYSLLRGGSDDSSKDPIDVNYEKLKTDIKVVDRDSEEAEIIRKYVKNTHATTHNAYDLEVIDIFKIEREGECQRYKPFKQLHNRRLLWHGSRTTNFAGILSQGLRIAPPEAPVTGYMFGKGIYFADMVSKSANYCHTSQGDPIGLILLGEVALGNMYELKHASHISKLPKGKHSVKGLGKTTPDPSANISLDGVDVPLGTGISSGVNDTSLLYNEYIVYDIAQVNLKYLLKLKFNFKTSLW

The test addresses PARP1 L713F-nLuc biosensor (HCT116) (UniProt P09874). Description: PARP1 L713F-nLuc/akaLuc ratio relative to DMSO control (biosensor stabilization) (fold change); higher = more PARP1 biosensor stabilization (target engagement / stabilizer), active = hit call of the paper. As to conditions: stock concentration (mM; final µM = stock mM x 1): 10; 24 h.
In the case of `Clc1ccc2c(N3CCNCC3)ccnc2c1` [7-Chloro-4-(piperazin-1-yl)quinoline], the “PARP1 L713F-nLuc/akaLuc ratio” value was 0.933.

As for `CC(O)(CS(=O)(=O)c1ccc(F)cc1)C(=O)Nc1ccc(C#N)c(C(F)(F)F)c1` (stereo not drawn) [Bicalutamide], the “PARP1 L713F-nLuc/akaLuc ratio” value was 0.786.

As for `CC[C@@H](C(N)=O)N1CCCC1=O` [Levetiracetam], the “PARP1 L713F-nLuc/akaLuc ratio” value is 1.19.

For `COCC1(CO)C(=O)C2CCN1CC2` (stereo not drawn), the “PARP1 L713F-nLuc/akaLuc ratio” value was 1.09.

`Cn1cc(C2=C(c3cn(C4CCN(Cc5ccccn5)CC4)c4ccccc34)C(=O)NC2=O)c2ccccc21`: the “PARP1 L713F-nLuc/akaLuc ratio” value is 1.12.

`CC[C@@]1(O)C(=O)OCc2c1cc1n(c2=O)Cc2cc3ccccc3nc2-1` [Camptothecin]: the “PARP1 L713F-nLuc/akaLuc ratio” value was 0.495.

`CCc1c(C(=O)C(N)=O)c2c(OCC(=O)O)cccc2n1Cc1ccccc1`: the “PARP1 L713F-nLuc/akaLuc ratio” value is 0.845.

For the compound `Cc1cc(O)cc(C)c1C=C1C(=O)N(Cc2ccccc2)C(=O)N(Cc2ccccc2)C1=O`, the “PARP1 L713F-nLuc/akaLuc ratio” value was 1.52.

Turning to `c1ccc([C@@H]2C[C@H]2NC2CCNCC2)cc1` [GSK-LSD1 (dihydrochloride)], the “PARP1 L713F-nLuc/akaLuc ratio” value is 0.955.

For the compound `O=C(NO)c1cnc(NC2(c3ccccc3)CCC(F)(F)CC2)nc1`, the “PARP1 L713F-nLuc/akaLuc ratio” value is 5.69 (active).

`c1cncc(C2Nc3ccccc3-n3cccc32)c1` (stereo not drawn): the “PARP1 L713F-nLuc/akaLuc ratio” value is 0.887.

Consider `NCCCNCCSP(=O)(O)O` [Amifostine], for which the “PARP1 L713F-nLuc/akaLuc ratio” value was 1.22.

For `CC(C)=CCCC1=CC(=O)c2c(O)ccc(O)c2C1=O` [Deoxyshikonin], the “PARP1 L713F-nLuc/akaLuc ratio” value was 0.834.

Turning to `O=C(O)CNC(=O)C1C(=O)N(C2CCCCC2)C(=O)N(C2CCCCC2)C1=O` [Daprodustat], the “PARP1 L713F-nLuc/akaLuc ratio” value is 0.831.

Regarding `O=C(NO)c1cnc(NC2(c3cccc(F)c3)CCCCC2)nc1`, the “PARP1 L713F-nLuc/akaLuc ratio” value is 0.756.

Take `CCN1CCN(C(=O)Cc2ccc(Nc3ncc(F)c(Nc4ccc(C(=O)Nc5ccccc5Cl)cc4)n3)cc2)CC1`: the “PARP1 L713F-nLuc/akaLuc ratio” value is 1.15.

Turning to `O=C(O)CNC(=O)c1c(O)c2ccccc2n(Cc2ccccc2)c1=O`, the “PARP1 L713F-nLuc/akaLuc ratio” value is 1.76.

On to `C/C=C(/C)C(=O)O[C@H]1[C@@H]2[C@H](C)C(=O)O[C@@H]2C[C@@H](C)[C@@H]2C=CC(=O)[C@]21C` [Brevilin A], for which the “PARP1 L713F-nLuc/akaLuc ratio” value is 1.47.

For `C=C1C[C@@H]2[C@H](CC[C@]3(C)C(=O)CC[C@@H]23)[C@@]2(C)C=CC(=O)C=C12` [Exemestane], the “PARP1 L713F-nLuc/akaLuc ratio” value is 1.

Consider `N[C@@H](CNC(=O)C(=O)O)C(=O)O` [Dencichine], for which the “PARP1 L713F-nLuc/akaLuc ratio” value was 1.45.

As for `CN(C)NC(=O)CCC(=O)O` [Daminozide], the “PARP1 L713F-nLuc/akaLuc ratio” value was 0.786.

Consider `CC[C@@H](C(=O)[C@@H](C)[C@@H](O)[C@H](C)[C@@H]1O[C@@H]([C@@H](CC)C(=O)O)CC[C@@H]1C)[C@H]1O[C@]2(C=C[C@@H](O)[C@]3(CC[C@@](C)([C@H]4CC[C@](O)(CC)[C@H](C)O4)O3)O2)[C@H](C)C[C@@H]1C` [Salinomycin (from Streptomyces albus)], for which the “PARP1 L713F-nLuc/akaLuc ratio” value was 0.553.

Regarding `CC(=O)O[C@H]1[C@H]2[C@@H](OC(=O)Cc3ccccc3)[C@@H](C)C[C@]2(OC(C)=O)C(=O)/C(C)=C/[C@@H]2[C@H](CC[C@@]13CO3)C2(C)C` [Euphorbiasteroid], the “PARP1 L713F-nLuc/akaLuc ratio” value is 0.646.

For `COc1cc(C)[nH]c(=O)c1CNC(=O)c1c(C)n([C@H](C)C2CCOCC2)c2ccccc12`, the “PARP1 L713F-nLuc/akaLuc ratio” value was 0.857.

As to `CCCC(=O)O[C@@H]1[C@@H](C)[C@@]2(O)[C@@H](C=C(CO)C[C@]3(O)C(=O)C(C)=C[C@@H]23)[C@@H]2C(C)(C)[C@]12OC(=O)CCC` [Phorbol 12,13-dibutyrate], the “PARP1 L713F-nLuc/akaLuc ratio” value was 1.36.

On to `CCC1(c2ccc(N)cc2)CCC(=O)NC1=O` (stereo not drawn) [Aminoglutethimide], for which the “PARP1 L713F-nLuc/akaLuc ratio” value is 0.862.

As to `COc1ccc2c(c[n+](C)c3c4cc5c(cc4ccc23)OCO5)c1OC` [Chelerythrine (chloride)], the “PARP1 L713F-nLuc/akaLuc ratio” value is 0.843.

Turning to `COc1ccc2c(c1)C(c1ccc(Cl)cc1)=N[C@@H](CC(=O)O)c1nnc(C)n1-2` [I-BET762 carboxylic acid], the “PARP1 L713F-nLuc/akaLuc ratio” value is 0.834.

Turning to `C[C@@H]1C(=O)O[C@H]2[C@H](O)[C@@]34O[C@@H]5OC(=O)[C@H](O)[C@@]56[C@H](C(C)(C)C)[C@H](O)C(OC3=O)[C@]64[C@@]12O` (stereo partly drawn) [Ginkgolide C], the “PARP1 L713F-nLuc/akaLuc ratio” value was 0.961.

Consider `COc1cc(C(=O)N2CC[C@@H](O)[C@@H](N)C2)cc2nc(-c3cc4ccccc4n3CC3CC3)n(C)c12` [GSK484 (hydrochloride)], for which the “PARP1 L713F-nLuc/akaLuc ratio” value is 1.09.

Turning to `C[C@H](CCC(=O)O)C[C@H](C)C[C@H](C)C(=O)/C=C(\O)[C@H](C)C[C@H](C)C/C=C/[C@@H](C)[C@@H](O)[C@@H](C)[C@@H](O)C[C@@H]1CC[C@@](C)([C@H]2CC[C@@](C)([C@@H](C)O)O2)O1` [Ionomycin (calcium)], the “PARP1 L713F-nLuc/akaLuc ratio” value was 0.727.

On to `COc1c2c3c4c(c(OC)c(=O)c5c(O)cc(OC)c(c6c(OC)cc(O)c(c1=O)c63)c54)[C@@H](C(C)=O)[C@@](C)(O)C2` [Hypocrellin A], for which the “PARP1 L713F-nLuc/akaLuc ratio” value was 0.849.

As for `Cn1cc(C2=C(c3cn(C4CCN(Cc5ccccn5)CC4)c4ccccc34)C(=O)NC2=O)c2ccccc21` [Enzastaurin], the “PARP1 L713F-nLuc/akaLuc ratio” value was 0.72.
